JMJD2A Tudor inh – JMJD2A Tudor domain (human) inhibition; AlphaScreen JMJD2A-Tudor / H3K4me3 peptide binding; Potency, µM (top dose mostly 114 µM), for the others: at the top dose activity change, negative = inhibition, hits mostly inhibitors; 390,000 compounds, 4.4% hits; note: % is set by controls: 0 for no effect and ±100 for the full control effect; nearly all actives have a fitted effect of over 50% in size
G9a inh – inhibitors of human histone lysine methyltransferase G9a; Q96KQ7; Potency, µM (titrated, usually from 102 µM), for inactives: top-dose activity, negative = inhibition, hits mostly inhibitors; 350,000 compounds, 8.8% hits; G9a H3K9 monomethylation, AlphaScreen, 2 h; note: % is set by controls: 0 for no effect and ±100 for the full control effect; nearly all actives have a fitted effect of over 75% in size
Target sequence (Q96KQ7 913-1193 limits assumed): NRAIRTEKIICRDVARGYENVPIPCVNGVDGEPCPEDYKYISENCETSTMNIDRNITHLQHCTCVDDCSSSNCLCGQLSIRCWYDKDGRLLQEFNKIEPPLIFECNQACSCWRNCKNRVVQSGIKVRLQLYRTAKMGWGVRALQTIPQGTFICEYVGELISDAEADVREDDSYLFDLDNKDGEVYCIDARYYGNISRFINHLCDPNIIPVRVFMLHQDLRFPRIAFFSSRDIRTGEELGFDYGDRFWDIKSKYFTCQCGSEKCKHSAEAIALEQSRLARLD
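Step 1: enzyme (final 20 nM) with compound, 15 min RT. Step 2: substrate peptide 500 nM and SAM 20 uM, 2 h RT. Step 3: anti-H3K9me1 antibody and AlphaScreen beads, 10 min, then plate read.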
L3MBTL1 inh – blocks human L3MBTL1 | AlphaScreen L3MBTL1–H3K9me1 peptide binding | 230,000 compounds, 0.66% hits | Potency, µM (top dose mostly 57.1 µM), inactives show top-dose activity, negative = inhibition, actives largely listed as inhibitors | Q9Y468; note: % is set by controls: 0 for no effect and ±100 for the full control effect; nearly all actives have a fitted effect of over 60% in size
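Displacement of a biotinylated histone H3(1-15) peptide monomethylated at Lys9 (75 nM) from L3MBTL1 (50 nM) was measured by AlphaScreen after a 30 min room-temperature compound incubation; cefsulodin titration served as intraplate control.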
BAZ2B inh – blocks human BAZ2B; AID 504333; 360,000 compounds, 4.4% hits; AlphaScreen BAZ2B-H3K14Ac peptide displacement; Q9UIF8; Potency, µM (series often up to 114 µM), inactives show at the top dose activity change, negative = inhibition, usual class: inhibitors; note: % is set by controls: 0 for no effect and ±100 for the full control effect; nearly all actives have a fitted effect of over 60% in size
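Protein-peptide AlphaScreen: BAZ2B 50 nM, b-H3K14Ac 50 nM, 1x PBS pH 7.4 + 0.01% Tween-20. Preincubation 30 min RT; cpd 30 min RT (top 110 uM); beads 20 min RT, light-protected.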
GLS inhibitor – blocks human kidney-isoform glutaminase activity. GLS enzymatic activity, qHTS titration. Potency, µM (titrated, usually from 45.5 µM), inactives show at the top dose activity change, negative = inhibition, usual class: inhibitors. 410,000 compounds, 0.21% hits; note: % is set by controls: 0 for no effect and ±100 for the full control effect
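Coupled fluorescence readout: glutamate oxidase/HRP/Amplex Red detect glutamate formed by hKGA from L-glutamine (1 mM solution added). Buffer 45 mM KH2PO4 pH 8.2, 0.02% Tween-20; reads at t0 and 30 min RT.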
HP1b binding inh – blocks HP1-beta chromodomain binding to methylated histone tails | Potency, µM (doses to about 114 µM), inactives show top-dose activity change, negative = inhibition, actives largely listed as inhibitors | AlphaScreen HP1-beta / biotin-H3K9me3 peptide binding | P83916 | 390,000 compounds, 0.56% hits; note: nearly all actives have a fitted effect of over 70% in size
Target sequence (P83916 whole entry, looked up): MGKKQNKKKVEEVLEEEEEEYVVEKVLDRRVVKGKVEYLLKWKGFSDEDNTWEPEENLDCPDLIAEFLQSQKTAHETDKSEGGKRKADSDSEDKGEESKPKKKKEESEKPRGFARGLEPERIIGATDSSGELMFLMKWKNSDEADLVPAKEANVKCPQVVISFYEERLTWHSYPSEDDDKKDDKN
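HP1-beta protein (50 nM final) preincubated 30 min at room temperature with biotinylated H3(1-18)K9me3 peptide (50 nM) in PBS pH 7.4, 0.01% Tween-20, then compound added for 30 min. AlphaScreen streptavidin donor/nickel chelate acceptor beads (10 ug/mL final), 30 min dark, luminescence read.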
Starred values were filed as active, the others as inactive; [ ] = another dose, or the depositor's remark. An excerpt weighted towards active compounds, which were near 10% of everything screened. Calls come from the whole dose curve; as a rule, active = well fitted curve in the direction sought with a large enough effect; inconclusive = small, poorly fitted or top-dose-only effect, or another doubt; inactive = no such curve, though single readings can be large; an effect the other way counts as inactive or inconclusive. Potency is the fitted concentration of half-maximal effect.

CCOc1cc(CNC(=O)Cn2ncn3c(cc4cc(F)ccc43)c2=O)cc(OCC)c1OCC was read as JMJD2A Tudor inh 10.2%, G9a inh -9.8%[59 µM], BAZ2B inh -2.8%, GLS inhibitor -1.1% and HP1b binding inh 21.6%.
`COc1ccc(S(=O)(=O)N2CCN(Cc3cc(OC)c(OC)c(OC)c3)CC2)cc1` gave JMJD2A Tudor inh 3.16µM*, L3MBTL1 inh 44.9%, BAZ2B inh inconclusive, GLS inhibitor 8.1% and HP1b binding inh inconclusive.
C=CCn1c(Cc2c[nH]c3ccccc23)n[nH]c1=S was read as JMJD2A Tudor inh 8.91µM*, G9a inh 6.31µM*, L3MBTL1 inh -20.8%, BAZ2B inh -6.5%, GLS inhibitor -18.2% and HP1b binding inh -4.4%.
CCOC(=O)c1ccc(S(=O)(=O)Nc2cc(C(=O)O)ccc2Cl)cc1 was read as JMJD2A Tudor inh -20.3%, G9a inh 7.94µM*, L3MBTL1 inh -11.4%, BAZ2B inh -15.2%, GLS inhibitor 3.1% and HP1b binding inh 10.0%.
`O=C(COc1cccc(Cl)c1)N1CCC(c2nc3ccccc3s2)CC1` gave JMJD2A Tudor inh -3.3%, G9a inh -0.1%[59 µM], BAZ2B inh 6.7%, GLS inhibitor -3.3% and HP1b binding inh 18.5%.
Screening CCOc1cc(CN2CCN(C(=O)c3cccc4ccccc34)CC2)ccc1OC returned JMJD2A Tudor inh 20µM*, G9a inh 22.4µM*, L3MBTL1 inh -5.7%, BAZ2B inh 50.1µM*, GLS inhibitor 4.0% and HP1b binding inh inconclusive.
C=C(C)CN(CC)C(=O)CSc1ccc(S(=O)(=O)N2CCN(Cc3ccccc3)CC2)cn1 was read as JMJD2A Tudor inh -12.5%, G9a inh -41.0%[12.7 µM], L3MBTL1 inh -10.7%, BAZ2B inh -9.3%, GLS inhibitor 0.3% and HP1b binding inh 25.9%.
Screening CCOc1ccccc1NC(=O)CCS(=O)(=O)c1ccc2c(c1)CC(C)N2C(C)=O (stereo unspecified) returned JMJD2A Tudor inh -9.2%, G9a inh 25.1µM*, BAZ2B inh 2.0%, GLS inhibitor -0.3% and HP1b binding inh 20.5%[57 µM].
Screening COc1cccc(/C=N/Nc2nnc(C)n2N)c1OCc1ccccc1Cl returned JMJD2A Tudor inh -29.8%, G9a inh 22.4µM*, L3MBTL1 inh 9.7%, BAZ2B inh 15.6%, GLS inhibitor 14.1% and HP1b binding inh 8.4%.
`Cc1ccccc1NS(=O)(=O)c1ccc(Br)s1` gave JMJD2A Tudor inh -5.5%, G9a inh -43.6%[59 µM], BAZ2B inh 6.4%, GLS inhibitor 1.3% and HP1b binding inh 52.6%.
Screening O=C(NCCc1ccccc1)C1CCCN(c2cnccn2)C1 (stereo unspecified) returned JMJD2A Tudor inh 28.2µM*, BAZ2B inh -6.6%, GLS inhibitor 1.5% and HP1b binding inh inconclusive.
COC(=O)c1ccc(-c2ccc(OC)c(C3C4C=CCC(C)C4C(=O)N3Cc3ccccc3)c2)cc1 (stereo unspecified) was read as JMJD2A Tudor inh -24.8% and HP1b binding inh 15.4%.
`C=CCN1C(=O)/C(=C2/Sc3ccccc3N2CC)SC1=S` gave JMJD2A Tudor inh -8.3%, G9a inh 1.2%, L3MBTL1 inh 7.9%, BAZ2B inh 9.4%, GLS inhibitor -14.5% and HP1b binding inh 35.4%.
N=C1/C(=C\c2ccc(SCc3ccccc3)o2)C(=O)N=C2SC=NN12 was read as JMJD2A Tudor inh -31.0%, G9a inh 50.1µM*, BAZ2B inh -20.3%, GLS inhibitor 2.8% and HP1b binding inh 23.7%.
COc1ccc(-n2ccnc(NCc3ccccc3OC)c2=O)cc1 was read as JMJD2A Tudor inh -14.3%, G9a inh -35.6%[59 µM], BAZ2B inh inconclusive, GLS inhibitor 4.1% and HP1b binding inh -2.3%.
CC1CN(C(=O)CCc2cc(C(C)(C)C)c(O)c(C(C)(C)C)c2)CC(C)O1 (stereo unspecified) was read as JMJD2A Tudor inh -12.3%, G9a inh 77.2%, BAZ2B inh 1.3%, GLS inhibitor -11.3% and HP1b binding inh 51.5%.
For Cc1ccc(C(C)C)c(OCC(=O)NCC2(N(C)C)CCCCC2)c1 the results were JMJD2A Tudor inh -22.2%, G9a inh -0.4%[59 µM], BAZ2B inh inconclusive, GLS inhibitor 18.0% and HP1b binding inh 43.7%.
`Cc1cc(C)c2c(N)c(C(=O)c3ccc(Br)cc3)oc2n1` gave JMJD2A Tudor inh 3.4%, G9a inh 35.5µM*, L3MBTL1 inh 12.4%, BAZ2B inh -5.7%, GLS inhibitor 2.5% and HP1b binding inh 62.5%.
`CC1CC(C)(C)CC2(C1)NC(=O)N(CC(=O)N1CCN(Cc3ccc(C#N)cc3)CC1)C2=O` (stereo unspecified) gave JMJD2A Tudor inh -12.2%, G9a inh 50.1µM*, L3MBTL1 inh 0.3%, BAZ2B inh -6.5%, GLS inhibitor 12.6% and HP1b binding inh -6.1%.
CSc1ccc(CNc2cccc3ccccc23)cc1 was read as JMJD2A Tudor inh -34.8%, G9a inh inconclusive, BAZ2B inh -36.8%, GLS inhibitor 26.5% and HP1b binding inh -14.0%.
Cc1cccc(-c2nc3c4ccccc4n(CC(=O)Nc4cccc(F)c4)c(=O)n3n2)c1 was read as JMJD2A Tudor inh -19.2%, G9a inh -0.4%[59 µM], BAZ2B inh -0.2%, GLS inhibitor 10.4% and HP1b binding inh 17.7%.
Screening Cc1ccc(C)c(N2CCN(CCCNC(=O)CCC(=O)N3CCOc4ccc(Cl)cc43)CC2)c1 returned G9a inh -6.9% and BAZ2B inh inconclusive.
Screening COc1ccc(Nc2c3c(nc4ccc(NC(=O)/C=C/c5cc(OC)c(OC)c(OC)c5)cc24)CCCC3)cc1OC returned JMJD2A Tudor inh inconclusive, G9a inh 15.8µM*, BAZ2B inh 10µM*, GLS inhibitor 6.3% and HP1b binding inh -20.2%.
Screening CC(NC(=O)c1ccc(NC(=O)c2nsc3ccccc23)cc1)c1ccccc1 (stereo unspecified) returned JMJD2A Tudor inh -0.3%, G9a inh 4.0%[59 µM], BAZ2B inh 11.6%, GLS inhibitor 1.0% and HP1b binding inh 22.6%[57 µM].
For CN(C)CCN(C(=O)c1ccc(S(=O)(=O)N(C)c2ccccc2)cc1)c1nc2ccc(Cl)cc2s1 the results were JMJD2A Tudor inh inconclusive, BAZ2B inh -4.7%, GLS inhibitor 1.1% and HP1b binding inh 16.4%.
For COc1ccc(CNC(=O)Cn2c(=O)cc(-c3ccccc3)c3c(C)nn(C)c32)cc1 the results were JMJD2A Tudor inh -17.3%, G9a inh 2.0%[59 µM], BAZ2B inh -10.8%, GLS inhibitor 5.6% and HP1b binding inh 13.7%.
Screening CCOc1ccc(C(=O)c2oc3ccccc3c2NC(=O)Cc2coc3cc(C)cc(C)c23)cc1 returned JMJD2A Tudor inh 0.0%, G9a inh -24.2%[59 µM], BAZ2B inh -7.5%, GLS inhibitor -0.6% and HP1b binding inh 17.9%.
COc1ccc(/C=C2\C(=N)N3N=C(CC(=O)N4CCOCC4)SC3=NC2=O)cc1 was read as JMJD2A Tudor inh -1.7%, G9a inh 15.7%[59 µM], BAZ2B inh inconclusive, GLS inhibitor 4.4% and HP1b binding inh 4.6%.
